# For some of these results: Results with a measured potency or affinity are listed apart. The source made the active and inactive calls.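 The calls were made as follows, unless noted: active = fluorescence ratio normalized to control raised more than 50% in primary screen plus both repeat runs; inactive = the rest.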
# Key:
# [1] = test system: TRPC4 beta (transient receptor potential cation channel C4), mouse; assay: activators of mouse TRPC4 channel, confirmation, cell-based, Fluo4 calcium, HEK293 TRPC4beta/mu-opioid, duplicates, 10 µM (AID 2426); details: Fluo4 calcium fluorescence, at 10 µM; stronger effect = higher value
# [2] = test system: transient receptor potential cation channel C4 beta (TRPC4), mouse; assay: activators of mouse TRPC4 channel, confirmation, cell-based, second round, Fluo4, HEK293 TRPC4beta/mu-opioid, 1 µM (AID 2461;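 active = primary screen active and over 50% activation in each of two duplicate runs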); details: Fluo4 calcium fluorescence, at 1 µM; stronger effect = higher value
# [3] = test system: TRPC4 (transient receptor potential cation channel C4 beta), mouse; assay: positive allosteric modulators of mouse TRPC4, confirmation, cell-based, second round, Fluo-4, HEK293 TRPC4beta/mu-opioid, 1 µM (AID 2554;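 active = primary screen hit whose fluorescence ratio, in both repeats, exceeds the weak agonist control mean by 3 SD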); details: DAMGO EC20, Fluo-4 calcium flux, at 1 µM; stronger effect = higher value
# [4] = test system: TRPC4 beta (transient receptor potential cation channel C4), mouse; assay: positive allosteric modulators of mouse TRPC4, confirmation, cell-based, Fluo-4, HEK293 TRPC4beta/mu-opioid (AID 2555;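 active = primary screen hit whose calcium fluorescence ratio, in both repeats, exceeds the weak agonist control mean by 3 SD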); details: DAMGO EC20, Fluo-4 calcium flux, at 10 µM; stronger effect = higher value
# [5] = molecular target: Short transient receptor potential channel 4 (Mus musculus) (UniProt Q9QUQ5); assay: inhibitors of mouse TRPC4 channel, confirmation, cell-based, Fluo4, HEK293 TRPC4beta/mu-opioid (AID 2636;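 active = calcium signal cut by more than 3 SD below the full-agonist control yet still positive, in both repeats and the earlier primary screen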); details: DAMGO, Fluo4 calcium flux, at 10 µM; stronger effect = higher value
# Sequence of Short transient receptor potential channel 4 (Mus musculus) (Q9QUQ5 whole entry, looked up): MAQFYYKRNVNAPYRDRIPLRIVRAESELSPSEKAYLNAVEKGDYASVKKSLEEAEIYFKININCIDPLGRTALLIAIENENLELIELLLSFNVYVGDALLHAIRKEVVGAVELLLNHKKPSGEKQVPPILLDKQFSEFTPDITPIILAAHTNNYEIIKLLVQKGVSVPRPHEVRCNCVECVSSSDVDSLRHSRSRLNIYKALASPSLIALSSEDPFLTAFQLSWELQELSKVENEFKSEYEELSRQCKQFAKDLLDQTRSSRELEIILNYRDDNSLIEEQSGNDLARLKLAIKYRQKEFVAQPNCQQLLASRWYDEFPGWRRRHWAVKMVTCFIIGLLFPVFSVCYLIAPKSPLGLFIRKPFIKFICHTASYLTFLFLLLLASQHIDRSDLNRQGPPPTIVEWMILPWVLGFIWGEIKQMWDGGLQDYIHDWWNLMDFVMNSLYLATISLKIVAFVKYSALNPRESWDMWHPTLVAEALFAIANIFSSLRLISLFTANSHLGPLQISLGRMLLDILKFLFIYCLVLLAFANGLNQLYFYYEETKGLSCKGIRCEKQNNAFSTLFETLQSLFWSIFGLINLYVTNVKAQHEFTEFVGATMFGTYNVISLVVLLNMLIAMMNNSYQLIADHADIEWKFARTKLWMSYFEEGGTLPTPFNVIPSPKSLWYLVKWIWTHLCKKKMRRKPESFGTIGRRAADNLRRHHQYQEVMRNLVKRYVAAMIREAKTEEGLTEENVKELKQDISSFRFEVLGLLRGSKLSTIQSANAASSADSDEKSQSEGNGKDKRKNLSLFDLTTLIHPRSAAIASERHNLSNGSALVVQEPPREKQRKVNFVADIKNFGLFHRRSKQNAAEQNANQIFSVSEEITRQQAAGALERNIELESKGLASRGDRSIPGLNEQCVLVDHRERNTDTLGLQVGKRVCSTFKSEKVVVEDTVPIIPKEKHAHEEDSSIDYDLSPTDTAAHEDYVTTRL
# [6] = molecular target: Short transient receptor potential channel 4 (Mus musculus) (UniProt Q9QUQ5); assay: inhibitors of mouse TRPC4 channel, confirmation, cell-based, second round, Fluo4, HEK293 TRPC4beta/mu-opioid, 1 µM (AID 2637;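 active = calcium signal ratio cut to more than 3 SD under the fully stimulated control mean yet still positive, in both repeats and the primary screen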;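 as to inhibition: percent of integrated ratio relative to wells lacking test compound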); details: Fluo4 calcium flux, DAMGO, at 1 µM; stronger effect = higher value
# [7] = molecular target: Short transient receptor potential channel 4 (Mus musculus) (UniProt Q9QUQ5); assay: mouse TRPC4 channel activators, dose response, cell-based, HEK293 TRPC4/mu-opioid, Fluo-4 calcium (AID 434937;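 active = primary screen activator hit with a dose response curve and TRPC4 channel activation at any tested dose; inactive = no activation, no dose response, or not a primary hit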)
# [8] = molecular target: Short transient receptor potential channel 4 (Mus musculus) (UniProt Q9QUQ5); assay: TRPC4 positive allosteric modulators, dose response, cell-based, HEK293 TRPC4/mu-opioid, Fluo-4 calcium, EC20 DAMGO (AID 434941;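 active = earlier screen potentiator hit that boosts the TRPC4 ion channel at some dose, with a dose response; inactive = no potentiation, no dose response, or not a prior hit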;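 also: calcium entry triggered by an EC20 dose of DAMGO at the co-expressed mu-opioid receptor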)
# [9] = molecular target: Short transient receptor potential channel 6 (Mus musculus) (UniProt Q61143); assay: inhibition of mouse TRPC6 channel, confirmation, selectivity assay for TRPC4 inhibitor project, cell-based, HEK293, membrane potential dye, duplicate (AID 434948;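 active = active in primary screen and both duplicates, each dropping signal beyond three positive-control SD with fluorescence still positive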); details: HEK293 TRPC6, membrane potential dye fluorescence, at 10 µM, stimulated with maximal-effect acetylcholine; stronger effect = higher value
# Sequence of Short transient receptor potential channel 6 (Mus musculus) (Q61143 whole entry, looked up): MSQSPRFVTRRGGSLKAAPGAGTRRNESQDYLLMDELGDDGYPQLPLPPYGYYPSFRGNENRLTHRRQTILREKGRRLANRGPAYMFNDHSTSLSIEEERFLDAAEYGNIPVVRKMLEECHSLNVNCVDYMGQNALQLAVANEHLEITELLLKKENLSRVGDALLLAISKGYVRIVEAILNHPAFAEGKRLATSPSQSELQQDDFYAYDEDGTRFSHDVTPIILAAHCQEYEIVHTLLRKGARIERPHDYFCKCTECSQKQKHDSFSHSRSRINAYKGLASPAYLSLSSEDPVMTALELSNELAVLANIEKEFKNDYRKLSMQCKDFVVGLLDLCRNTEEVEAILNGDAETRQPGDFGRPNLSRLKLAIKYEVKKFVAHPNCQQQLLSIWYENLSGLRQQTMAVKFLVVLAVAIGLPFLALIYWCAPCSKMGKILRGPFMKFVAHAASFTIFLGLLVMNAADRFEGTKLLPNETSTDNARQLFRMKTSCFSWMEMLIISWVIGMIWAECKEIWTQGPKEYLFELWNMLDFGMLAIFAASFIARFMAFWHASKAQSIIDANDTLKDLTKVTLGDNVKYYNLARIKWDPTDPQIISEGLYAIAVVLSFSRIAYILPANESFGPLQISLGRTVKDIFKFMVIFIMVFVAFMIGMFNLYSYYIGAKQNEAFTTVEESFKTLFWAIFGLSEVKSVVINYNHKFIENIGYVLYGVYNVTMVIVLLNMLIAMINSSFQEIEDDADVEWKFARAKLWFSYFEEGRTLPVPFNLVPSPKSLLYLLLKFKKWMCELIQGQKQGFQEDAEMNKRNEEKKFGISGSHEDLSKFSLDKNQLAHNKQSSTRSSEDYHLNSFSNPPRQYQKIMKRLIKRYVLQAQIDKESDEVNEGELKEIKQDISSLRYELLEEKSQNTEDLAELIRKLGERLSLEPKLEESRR
# [10] = molecular target: Short transient receptor potential channel 6 (Mus musculus) (UniProt Q61143); assay: activation of mouse TRPC6 channel, confirmation, selectivity assay for TRPC4 activator project, cell-based, HEK293, membrane potential dye, duplicate (AID 434950;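 active = membrane potential signal rise above negative control mean plus 3 SD in both duplicates, also active in the earlier TRPC4 screen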); details: HEK293 TRPC6, membrane potential fluorescence, at 10 µM; stronger effect = higher value
# [11] = molecular target: Short transient receptor potential channel 6 (Mus musculus) (UniProt Q61143); assay: TRPC6 potentiation by TRPC4 potentiator hits, confirmation, selectivity assay for TRPC4 potentiator project, HEK293 cells, membrane potential dye, duplicate (AID 434952;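 active = compound raising the membrane signal above positive-control mean plus 3 SD in both repeats, and a primary screen hit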); details: HEK293 TRPC6, membrane potential dye fluorescence, at 10 µM, maximal acetylcholine added after compound; stronger effect = higher value
# [12] = molecular target: Short transient receptor potential channel 4 (Mus musculus) (UniProt Q9QUQ5); assay: calcium flux activators in TRPC4/5HT1a cells, counter-screen for TRPC4 activator project, cell-based, second counter screen, HEK293 TRPC4/5HT1a, Fluo-4 (AID 434977;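 active = calcium signal rise above buffer-control mean plus 5 SD in both duplicates, and also a hit in the primary screen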); details: Fluo-4 calcium flux, at 10 µM; stronger effect = higher value
# [13] = calcium flux inhibitors in TRPC4/5HT1a cells, confirmation, counter-screen for TRPC4 inhibitor project, cell-based, second counter screen, HEK293 TRPC4/5HT1a, Fluo-4 (AID 434978;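 active = primary screen active whose calcium signal fell more than 3 SD beyond the full-serotonin control mean in both duplicate plates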;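 as to outcome: serotonin given first at submaximal then at maximal dose after compound preincubation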); details: Fluo-4 calcium flux, at 10 µM, serotonin added to trigger calcium flux; stronger effect = higher value
# [14] = test system: TRPC4 (mouse), co-expressed with 5HT1a in HEK293; assay: calcium flux potentiators in TRPC4/5HT1a cells, confirmation, counter-screen for TRPC4 potentiator project, cell-based, second counter screen, HEK293 TRPC4/5HT1a, Fluo-4 (AID 434979;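 active = signal rise over 3 SD above mean of control wells given weak agonist, in both repeats and first screen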); details: Fluo-4 calcium flux, at 10 µM, serotonin added at its EC20 dose; stronger effect = higher value
# [15] = calcium flux activation in mu-opioid HEK293 cells, confirmation, counter-screen for TRPC4 activator project, cell-based, HEK293 mu-opioid receptor line (AID 449723;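 active = hit in primary screen, with calcium signal over 5 SD above buffer well mean in both duplicates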;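 also: counter screen cells carry the mu-opioid receptor alone and lack TRPC4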); details: Fluo-4 calcium fluorescence, at 10 µM; stronger effect = higher value
# [16] = calcium flux enhancement in mu-opioid HEK293 cells, confirmation, counter-screen for TRPC4 allosteric potentiator project, cell-based, HEK293 mu-opioid receptor line (AID 449724;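 active = calcium signal rise more than 3 SD above the low-dose agonist control mean, in both duplicate plates and the primary screen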); details: Fluo-4 calcium flux, at 10 µM, compound added before EC20 DAMGO stimulus; stronger effect = higher value
Structure (SMILES),outcome [1],outcome [2],outcome [3],outcome [4],outcome [5],outcome [6],outcome [7],outcome [8],outcome [9],outcome [10],outcome [11],outcome [12],inhibition [13],outcome [14],outcome [15],outcome [16],inhibition [5],inhibition [6],outcome [13],inhibition [9]
Cc1ccc(C(C)(C)C)cc1S(=O)(=O)Nc1nc2ccccc2nc1Cl,inactive,inactive,inactive,inactive,inactive,inactive,inactive,inactive,inactive,inactive,inactive,inactive,6.84% (active),inactive,inactive,inactive,–,–,–,–
Cc1nc2ccccc2n1CC(O)COc1ccccc1Cl (stereo unspecified),inactive,inactive,inactive,inactive,–,–,inactive,inactive,inactive,inactive,inactive,inactive,–,inactive,inactive,inactive,72% (active),40% (active),inactive,–
Cc1ccn2cc(CCNC(=O)c3ccc(Br)o3)nc2c1,inactive,inactive,inactive,inactive,–,inactive,inactive,inactive,inactive,inactive,inactive,inactive,34.1% (active),inactive,inactive,inactive,89% (active),–,–,–
Cc1ccc(Cn2c(=N)n(CC(O)c3ccco3)c3ccccc32)cc1 (stereo unspecified),inactive,inactive,inactive,inactive,–,–,inactive,inactive,–,inactive,inactive,inactive,17.1% (active),inactive,inactive,inactive,94% (active),63% (active),–,37% (active)
CC(=O)Nc1ccc(S(=O)(=O)Nc2nc3ccc(C)cc3s2)cc1,inactive,inactive,inactive,inactive,–,inactive,inactive,inactive,inactive,inactive,inactive,inactive,–,inactive,inactive,inactive,65% (active),–,inactive,–
CC(C)(C)Cc1nc2ccccc2n1CCc1ccccc1,inactive,inactive,inactive,inactive,–,–,inactive,inactive,inactive,inactive,inactive,inactive,17.2% (active),inactive,inactive,inactive,82% (active),64% (active),–,–
Cc1ccn2c(-c3csc(NCc4ccco4)n3)c(C)nc2c1,inactive,inactive,inactive,inactive,–,inactive,inactive,inactive,inactive,inactive,inactive,inactive,22.8% (active),inactive,inactive,inactive,96% (active),–,–,–
Cc1ccc(C)c2c(N)c3c(nc12)CCCCC3 (tested in a mixture with another compound),inactive,inactive,inactive,inactive,–,–,inactive,inactive,–,inactive,inactive,inactive,8.52% (active),inactive,inactive,inactive,97% (active),69% (active),–,33.5% (active)
O=C(Cc1cccc2ccccc12)Nc1ccc(Br)cc1C(=O)O,inactive,inactive,inactive,inactive,–,inactive,inactive,inactive,inactive,inactive,inactive,inactive,28.9% (active),inactive,inactive,inactive,89% (active),–,–,–
COC(=O)c1cccc(NC(=S)Nc2cccc(Cl)c2Cl)c1,inactive,inactive,inactive,inactive,–,inactive,inactive,inactive,inactive,inactive,inactive,inactive,–,inactive,inactive,inactive,78% (active),–,inactive,–
CCOC(=O)CSc1nc2c(sc(=S)n2Cc2ccco2)c(=O)n1-c1ccccc1,inactive,inactive,inactive,inactive,–,–,inactive,inactive,inactive,inactive,inactive,inactive,–,inactive,inactive,inactive,68% (active),42% (active),inactive,–
c1ccc2c(N3CCCCC3)nc(N3CCOCC3)nc2c1,inactive,inactive,inactive,inactive,–,inactive,inactive,inactive,inactive,inactive,inactive,inactive,30.8% (active),inactive,inactive,inactive,84% (active),–,–,–
CCOC(=O)C1(CCc2ccccc2)CCN(Cc2ccccn2)CC1,inactive,inactive,inactive,inactive,–,inactive,inactive,inactive,inactive,inactive,inactive,inactive,–,inactive,inactive,inactive,88% (active),–,inactive,–
Cc1cccc(N(C(=O)c2snc(C(N)=O)c2N)C(C(=O)NCC2CCCO2)c2ccc3ncccc3c2)c1 (stereo unspecified),inactive,inactive,inactive,inactive,–,inactive,inactive,inactive,inactive,inactive,inactive,inactive,–,inactive,inactive,inactive,85% (active),–,inactive,–
Cc1ccc(-c2[nH]c3ccccc3c2SCCN)cc1,inactive,inactive,inactive,inactive,inactive,inactive,inactive,inactive,–,inactive,inactive,inactive,–,inactive,inactive,inactive,–,–,inactive,34.5% (active)
O=C1CN=C(Nc2cccc(C(F)(F)F)c2)N1C1CCCC1,inactive,inactive,inactive,inactive,–,inactive,inactive,inactive,inactive,inactive,inactive,inactive,26.8% (active),inactive,inactive,inactive,94% (active),–,–,–

Structure (SMILES),outcome [1],outcome [2],outcome [3],outcome [4],outcome [5],outcome [6],outcome [7],outcome [8],outcome [9],outcome [10],outcome [11],outcome [12],inhibition [13],outcome [14],outcome [15],outcome [16],inhibition [5],inhibition [6],outcome [13],inhibition [9]
CCc1ccc2nc3nc(C)cc(C)c3c(N)c2c1,inactive,inactive,inactive,inactive,–,–,inactive,inactive,–,inactive,inactive,inactive,15.6% (active),inactive,inactive,inactive,96% (active),41% (active),–,27% (active)
CCOc1ccc(CN2CCN(C(=O)c3ccccc3)CC2)cc1,inactive,inactive,inactive,inactive,–,inactive,inactive,inactive,inactive,inactive,inactive,inactive,44.7% (active),inactive,inactive,inactive,79% (active),–,–,–
Cn1nnnc1SCCNCc1ccccc1OCc1ccc(Cl)cc1,inactive,inactive,inactive,inactive,–,–,inactive,inactive,inactive,inactive,inactive,inactive,23.5% (active),inactive,inactive,inactive,88% (active),45% (active),–,–
Cc1cc(C(=O)N/N=C\c2cc(C(C)(C)C)ccc2O)n[nH]1,inactive,inactive,inactive,inactive,–,inactive,inactive,inactive,inactive,inactive,inactive,inactive,24.2% (active),inactive,inactive,inactive,84% (active),–,–,–
CCCCn1c(NCCO)nc2ccccc21,inactive,inactive,inactive,inactive,–,–,inactive,inactive,inactive,inactive,inactive,inactive,29.5% (active),inactive,inactive,inactive,92% (active),66% (active),–,–
Fc1ccccc1COc1ccccc1CNCc1ccncc1,inactive,inactive,inactive,inactive,–,inactive,inactive,inactive,inactive,inactive,inactive,inactive,–,inactive,inactive,inactive,79% (active),–,inactive,–
COc1cccc(C2=NN(C(=O)c3ccco3)C(c3ccco3)C2)c1 (stereo unspecified),inactive,inactive,inactive,inactive,–,inactive,inactive,inactive,inactive,inactive,inactive,inactive,20.6% (active),inactive,inactive,inactive,71% (active),–,–,–
O=C(O)c1cc(NN=C2c3ccccc3-c3ccccc32)ccc1Cl,inactive,inactive,inactive,inactive,–,inactive,inactive,inactive,–,inactive,inactive,inactive,11.8% (active),inactive,inactive,inactive,98% (active),–,–,32% (active)
CN(C)C(CNC(=O)CCc1nc2ccccc2s1)c1ccccc1 (stereo unspecified),inactive,inactive,inactive,inactive,–,–,inactive,inactive,inactive,inactive,inactive,inactive,–,inactive,inactive,inactive,96% (active),86% (active),inactive,–
CCOc1c(Cl)cc(CNCC(O)c2ccccc2)cc1OC (stereo unspecified),inactive,inactive,inactive,inactive,–,inactive,inactive,inactive,inactive,inactive,inactive,inactive,–,inactive,inactive,inactive,86% (active),–,inactive,–
O=C(NCCN1CCOCC1)c1ccc2c(c1)N(Cc1ccc(F)cc1)C(=O)CS2,inactive,inactive,inactive,inactive,inactive,inactive,inactive,inactive,inactive,inactive,inactive,inactive,–,inactive,inactive,inactive,–,–,inactive,–
CC(=O)Oc1ccc(/C=C(\NC(=O)c2ccco2)C(=O)NCc2ccccc2)cc1,inactive,inactive,inactive,inactive,–,inactive,inactive,inactive,inactive,inactive,inactive,inactive,44.5% (active),inactive,inactive,inactive,82% (active),–,–,–
COc1ccc(C2CC2/C(=N/O)c2ccccc2)cc1 (stereo unspecified),inactive,inactive,inactive,inactive,–,inactive,inactive,inactive,inactive,inactive,inactive,inactive,7.57% (active),inactive,inactive,inactive,94% (active),–,–,–
COc1cccc(/C=C2\SC(=S)N(NS(=O)(=O)c3ccc(C)cc3)C2=O)c1OC,inactive,inactive,inactive,inactive,–,inactive,inactive,inactive,inactive,inactive,inactive,inactive,4.07% (active),inactive,inactive,inactive,95% (active),–,–,–
COc1ccc(/C=C2\SC(=S)N(C(Cc3ccccc3)C(=O)O)C2=O)cc1 (stereo unspecified),inactive,inactive,inactive,inactive,–,inactive,inactive,inactive,inactive,inactive,inactive,inactive,32.2% (active),inactive,inactive,inactive,88% (active),–,–,–

# Reference: PubChem BioAssay
